# SENP6 block = SENP6 protease inhibition | Recombinant SENP6 catalytic domain, aminoluciferin luminescence | Q9GZR1 | AID 2599 | inhibition, % at 10 µM | hit rate 1.8% among 330,000;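 active = inhibition above about 50% at the single tested dose, limit read from the data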;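 note: plate controls were DMSO wells with enzyme for no effect and DMSO wells lacking enzyme for full effect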
# SENP7 block = SENP7 protease inhibition. hit rate 1.5% among 330,000. Q9BQF6. inhibition, % at 5 µM. recombinant SENP7, Z-RLRGG-aminoluciferin luminescence, 40 min;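 active = inhibition above about 50% at the single test dose, limit read from the data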;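 note: plate controls were DMSO with enzyme for no effect and no enzyme buffer wells for full effect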
# PPC-1+TRAIL kill = kills PPC-1 cancer cells in the presence of TRAIL; PPC-1 cells + TRAIL, ATPLite viability luminescence; hit rate 0.41% among 220,000; AID 1443; cell killing (% activity), % at 4 µM or 5 µM;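 active = cell killing above 50% in the first pass at 4 µM, then a duplicate retest at 5 µM averaging 50% or more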;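 note: plate controls were cells with TRAIL plus DMSO for no effect and medium-only wells lacking cells for full effect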
# TRAIL sens C8 = sensitizes caspase-8 expressing cells to TRAIL. hit rate 1% among 360,000. inhibition (viability loss, TRAIL sensitization), % at 10 µM. NB7+C8 cells + TRAIL, ATPlite viability luminescence. AID 624354;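 active = compounds causing at least 50% loss of cell viability in the single-dose screen, relative to plate controls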
# SENP8 block-1 = SENP8 protease inhibition; Q96LD8; purified SENP8, Z-RLRGG-aminoluciferin cleavage, luminescence; inhibition, % at 10 µM; hit rate 1.2% among 330,000; AID 2540; in the data active = inhibition above about 50%
# Target sequence (Q96LD8 whole entry, looked up): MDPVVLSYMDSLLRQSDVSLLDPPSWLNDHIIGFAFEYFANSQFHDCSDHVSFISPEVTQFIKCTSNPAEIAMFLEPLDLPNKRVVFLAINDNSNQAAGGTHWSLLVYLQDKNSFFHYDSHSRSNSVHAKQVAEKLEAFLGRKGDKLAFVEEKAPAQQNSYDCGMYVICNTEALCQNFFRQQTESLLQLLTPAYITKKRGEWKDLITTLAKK
# SENP8 block-2 = inhibitors of human SENP8 protease | recombinant SENP8, Nedd8 substrate fluorescence | hit rate 0.64% among 360,000 | inhibition, % at 20 µM | AID 602440 | Q96LD8; in the data active = inhibition mostly above about 40%, no sharp cut-off; inactive = mostly below about 27%
# PPC1 cytotox = PPC-1 cell cytotoxicity | AID 1447 | hit rate 50% among 1,200 | PPC-1 viability, ATPlite luminescence, overnight | cytotoxicity, % at 5 µM | shares compounds with PPC-1+TRAIL kill;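 active = reconfirmed compounds whose average cytotoxicity reaches 50% or more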;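 note: 0% = DMSO-treated cells and 100% = wells holding medium but no cells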
# SENP8 conf = human SENP8 inhibition, confirmed; shares compounds with SENP7 block; Recombinant SENP8, Z-RLRGG-aminoluciferin luminescence, 60 min; inhibition, % at 12.5 µM; hit rate 40% among 6,200; AID 488912;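 active = mean inhibition across replicates above about 50%, limit read from the data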
# SENP6 conf = confirmation of human SENP6 protease inhibitors | AID 488915 | inhibition, % at 12.5 µM | shares compounds with SENP7 block | hit rate 58% among 6,200 | recombinant SENP6, Z-RLRGG-aminoluciferin luminescence
# SENP7 confirm = confirmation of human SENP7 protease inhibitors | shares compounds with SENP7 block | recombinant SENP7, Z-RLRGG-aminoluciferin luminescence, 40 min | inhibition, % at 12.5 µM | hit rate 69% among 6,200
# Casp3 SENP sel = selectivity test for SENP inhibitors: human caspase-3 inhibition. shares compounds with SENP7 block. purified caspase-3, Z-DEVD-aminoluciferin luminescence, 60 min. inhibition, % at 12.5 µM. hit rate 60% among 6,200. AID 488918;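 active = mean inhibition above about 50%, limit read from the data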;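 note: plate controls were enzyme with DMSO for no effect and wells without caspase-3 for full effect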
# Target sequence (P42574 28-227 limits assumed): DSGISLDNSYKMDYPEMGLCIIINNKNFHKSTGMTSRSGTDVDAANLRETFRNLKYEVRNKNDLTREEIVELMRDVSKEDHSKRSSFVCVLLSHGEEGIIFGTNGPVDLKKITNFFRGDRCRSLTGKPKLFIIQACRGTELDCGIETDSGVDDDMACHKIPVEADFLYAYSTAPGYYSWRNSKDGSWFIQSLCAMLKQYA
# SENP luc ctr = counter-screen for SENP inhibitors: luminescence interference; shares compounds with SENP7 block; Pre-incubated SENP8/Z-RLRGG-aminoluciferin, luciferase luminescence interference; inhibition, % at 12.5 µM; hit rate 39% among 6,200; AID 488919;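 active = mean inhibition above about 50% when retested at one dose, limit read from the data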;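 note: plate controls were DMSO wells with completed reaction for no effect and substrate without enzyme for full effect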
# The depositor's hits bear a star; i = inactive; / = no result given. Compounds with a hit are over-represented: about 3% of the library has one in this group of screens.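 Rule for the calls, unless noted: active = mean inhibition above about 50% in the one-dose retest (limit read from the data); inactive = the rest.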
SMILES,SENP6 block,SENP7 block,PPC-1+TRAIL kill,TRAIL sens C8,SENP8 block-1,SENP8 block-2,PPC1 cytotox,SENP8 conf,SENP6 conf,SENP7 confirm,Casp3 SENP sel,SENP luc ctr
Cc1ccc(-c2nnc(Nc3ccccc3)o2)cc1,97*,4,84*,81*,95*,-90,85*,-2,93*,75*,87*,37
CCN(CC)c1ccc(NC(=S)Nc2ccc(F)cc2)cc1,14,1,16,3,-5,32,6,/,/,/,/,/
Cc1ccc(C(=O)Nc2ccc(O)c(C(=O)O)c2)o1,27,10,-1,-1,0,-21,-7,/,/,/,/,/
CC(=O)Nc1ccc(CN2C(=O)C(C)(C)ON=C2c2ccc(C(F)(F)F)cc2)cc1,/,/,/,-8,/,-1,/,/,/,/,/,/
CCNC(=S)NNC(=O)c1cc(-c2ccc(OCC)cc2)nc2ccccc12,94*,95*,93*,86*,94*,-280,93*,98*,98*,102*,98*,46
Cc1ccc(NC(=S)Nc2cccc3cnccc23)cc1C,65*,15,3,30,54*,-212,-9,12,20,8,0,-1
O=C(Nc1ccc(N2CCCCC2)cc1)c1ccccc1,84*,90*,66*,74*,75*,14,61*,5,85*,98*,92*,29
CCn1c(C)nc2cc(-c3nc4n(n3)Cc3ccccc3-4)ccc21,96*,100*,94*,96*,96*,-6,94*,99*,100*,103*,99*,86*
COc1ccc(/C=C\C(=O)c2c(O)ccc3c(C)cc(=O)oc23)cc1OC,3,-1,4,-5,-1,-335,/,/,/,/,/,/
COc1ccc(C(=O)NNC(=O)c2ccccn2)cc1,99*,100*,86*,89*,97*,8,81*,98*,99*,102*,98*,98*
Cc1ccn2cc(-c3ccc(Br)cc3)nc2c1,92*,97*,82*,86*,94*,-424,83*,56*,94*,96*,94*,39
CCc1sc(C(=O)N2CCc3ccccc32)cc1C,96*,97*,26,56*,93*,8,31,96*,97*,102*,95*,86*
O=C(Nc1ccc2c(c1)OCCO2)c1ccc(Br)o1,77*,74*,52*,61*,55*,20,51*,77*,70*,91*,85*,74*
CCOc1ccc2nc(NC(=O)c3ccccn3)sc2c1,97*,98*,84*,82*,94*,-91,81*,41,78*,85*,87*,26
Cc1ccc(C(=O)NC2CCc3ccccc3C2=O)cc1 (stereo not given),-19,17,30,27,-10,-62,/,/,/,/,/,/
Cc1cccc(NC(=O)COC(=O)c2ccc(C)c(S(=O)(=O)N3CCCCC3)c2)c1,-29,-6,/,8,-8,10,/,/,/,/,/,/
O=C(c1ccc2c3n(nc2c1)-c1ccccc1CO3)N1CCOCC1,93*,95*,45,51*,87*,-107,49,93*,93*,101*,98*,92*
CCOC(=O)c1cnn(-c2ncnc3c2oc2ccccc23)c1N,16,73*,27,47,9,15,6,2,8,32,44,12
O=C(CSc1ccc(Cl)cc1)N1CCOCC1,-9,3,1,-4,3,17,5,/,/,/,/,/
CC(C)(C)Cc1nc(-c2ccccn2)no1,-14,-13,-18,-7,-12,16,/,/,/,/,/,/
